Assay outcomes: PubChem BioAssay, Broad Institute
mut p53 react = mutant p53 pathway reactivation. AID 624151. hit rate 1.5% among 28,000. SW480 PUMA-promoter luciferase. activation, % at 9.98 µM; in the data active = activation above about 52%; inconclusive = no clear call, values can overlap the other calls
ID4 binder = ID4 (human) binding; small molecule microarray, Flag-ID4 binding, fluorescence F/B; calls only; hit rate 1.2% among 31,000; call rule not given here;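 also: a binder raises fluorescence above local background on the spot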
Target sequence (P47928 whole entry, looked up): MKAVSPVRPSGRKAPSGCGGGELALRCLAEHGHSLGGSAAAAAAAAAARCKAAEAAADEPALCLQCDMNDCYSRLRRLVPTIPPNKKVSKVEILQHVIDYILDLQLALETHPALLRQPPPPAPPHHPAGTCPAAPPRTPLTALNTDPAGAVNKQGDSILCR
STK33 kin inh = inhibitors of human STK33 kinase. ADP-Glo luminescence, MBP substrate. inhibition, % at 12.5 µM. hit rate 0.44% among 27,000. AID 2322; in the data active = inhibition above about 20%; inconclusive = no clear call, values can overlap the other calls
Starred values were filed as active, the others as inactive; i = inactive; u = inconclusive; x = not tested or not shown; + = active, no number. Most compounds without a hit are left out; they make up all but 2.1% or so of the library.

SMILES | mut p53 react | ID4 binder | STK33 kin inh
COc1ccccc1C1=NOC(Cn2c(NCc3ccccc3)nc3c2c(=O)n(C)c(=O)n3C)C1 (stereo not drawn) | 5 | + | 3
Cc1cc(O)c(C)c2c1Oc1c(C)c(O)cc(C)c1C(=O)O2 | x | i | 23*
OCc1nnn(-c2ccc(Br)cc2)c1CO | 3 | i | 1
O=C(c1cccs1)n1nc(-c2ccc(Cl)cc2)nc1NCc1ccco1 | 102* | i | -2
COC(=O)c1cc(-c2ccccc2)sc1NC(=S)Nc1cn(C)nc1C | 6 | + | 0
CC(C)(C)NC(=O)C(OC(=O)c1ccccc1)c1ccco1 (stereo not drawn) | x | i | x
Cc1cc(C(=O)O)ccc1NC(=O)CNC(=O)C1CCCCC1 | -9 | i | 0
O=C(CSc1nc2ccccc2[nH]1)Nc1ccc(Cl)cc1O | -13 | i | 6
O=C(NCCC(c1ccc(F)cc1)c1ccco1)c1cccs1 (stereo not drawn) | 50* | i | -2
O=C(Nc1cc(-c2ccc(Cl)cc2)nn1-c1ccc(F)cc1)C1CCC1 | 1 | i | x
O=C(Nc1ccccc1C(=O)NCCOc1ccccc1)c1ccccc1I | -1 | i | -2
COc1ccc(-c2cc(=O)c3cc(OC)ccc3o2)cc1 | x | i | 6
COc1cc2c(c(OC)c1OC)CCc1cc(O)c(O)cc1-2 | 1 | x | 21*
COc1ccc([Si](C)(C)[C@H]2[C@H](CCn3cc(CCO)nn3)O[C@@]3(C(=O)N(Cc4cccc(N5CCOC5=O)c4)c4ccccc43)[C@@H]2C)cc1 | x | i | 21*
COc1ccccc1NC(=O)c1c(NC(=O)COc2ccccc2)sc(C)c1C | -11 | i | -1
CC(C)(C)C(=O)CSc1ncnc2sc3c(c12)CCCC3 | 71* | i | -1
CCOc1ccc(NC(=O)CSc2nnc(-c3cccs3)n2C)cc1 | 18 | i | 1
C=CC[C@]1(C(=O)NCCN2CCOCC2)COC(c2ccc(OCCCO)cc2)=N1 | x | x | -1
O=C(COc1ccc(Cl)cc1Cl)Nc1ccc(-c2nc3ccccc3s2)c(O)c1 | 8 | i | 5
Cn1nnc2cc(NC(=O)NCc3ccco3)ccc21 | 18 | i | 0
Cc1ccc(NC(=O)C(C)NS(=O)(=O)c2ccc(F)cc2)c(C)c1 (stereo not drawn) | -3 | i | u
COc1ccc(C2C(C(=O)c3ccco3)C(=O)C(=O)N2CCN(C)C)cc1OC (stereo not drawn) | -3 | i | 0
COc1ccccc1C(CCNCc1ccccc1)c1ccco1 (stereo not drawn) | -4 | i | x
O=C1c2ccccc2[C@](Cc2ccccc2I)(C(=O)O)[C@H](c2ccc(CO)cc2)N1C1CCCCC1 | x | i | -3
CC(C(=O)Nc1ccc(Cl)c(Cl)c1)N(c1ccccc1)S(C)(=O)=O (stereo not drawn) | 8 | i | -3
SMILES | mut p53 react | ID4 binder | STK33 kin inh
COc1ccc([Si](C)(C)[C@@H]2[C@@H](CCO)O[C@]3(C(=O)N(Cc4ccc(NC(C)=O)cc4)c4ccccc43)[C@H]2C)cc1 | x | i | 15
C[C@H](CO)N1C[C@H](C)[C@H](CN(C)Cc2cncnc2)Oc2cc(-c3ccncc3)ccc2S1(=O)=O | -8 | + | x
CC(C)c1ccc(NC(=O)CSc2n[nH]c(-c3ccccc3Cl)n2)cc1 | 0 | i | -1
Cn1c(SCC(=O)c2cccc([N+](=O)[O-])c2)nnc1-c1cc2ccccc2o1 | -1 | i | 0
CCc1ccc2oc(-c3cccc(NC(=O)COc4ccccc4)c3)nc2c1 | 82* | i | 3
Cc1ccc(-c2cc(C(=O)NCCCN3CCOCC3)no2)cc1 | -11 | i | -1
Cc1ccccc1NC(=O)c1ccc(OCC(=O)Nc2ccccc2C(F)(F)F)cc1 | -7 | i | -2
O=C(Nc1ccccc1C(=O)NCc1ccco1)c1ccc(-c2ccccc2)cc1 | 58* | i | 0
O=C(N[C@H](COC(=O)[C@H](Cc1ccccc1)NC(=O)c1ccccc1)Cc1ccccc1)c1ccccc1 | x | i | -1
C[C@H](CO)N1C[C@H](C)[C@@H](CN(C)C(=O)Nc2ccccc2F)Oc2cc(-c3ccc(C(=O)N(C)C)cc3)ccc2S1(=O)=O | -8 | + | x
CN(C)CCCCNC(=O)[C@@H]1C[C@@H]2C(=O)N[C@@H](CCCCN(C)C)C(=O)N2[C@@H]1c1ccc(O)cc1 | x | x | 1
CC(Oc1ccccc1)C(=O)Nc1cccc(-c2nnc(-c3ccccc3)o2)c1 (stereo not drawn) | 114* | i | 4
COc1ccc(NC(=O)NCCc2ccccc2OC)c(OC)c1 | 7 | i | 2
O=C1C=CC(O)(/C=C/C(=O)OC[C@H]2O[C@@H](Oc3ccc(O)cc3)[C@H](O)[C@@H](OC(=O)/C=C/C3(O)C=CC(=O)C=C3)[C@@H]2O)C=C1 | 18 | i | 52*
COc1ccc([Si](C)(C)[C@@H]2[C@@H](CCn3cc(CCO)nn3)O[C@]3(C(=O)N(Cc4cccc(N5CCOC5=O)c4)c4ccccc43)[C@H]2C)cc1 | x | i | u
Cc1ccc(S(=O)(=O)N2C(=O)CCC2C(=O)Nc2ccc(Cl)c(C(F)(F)F)c2)cc1 (stereo not drawn) | -3 | i | 1
OC(COc1ccccc1Cl)Cn1nnc2ccccc21 (stereo not drawn) | 66* | i | -3
COc1cc(-c2cc(=O)c3c(O)c(OC)c(OC)c(OC)c3o2)cc(OC)c1OC | -18 | i | 2
COc1ccccc1CNC(=O)c1cc2ccccc2oc1=O | 88* | i | -1
CCc1ccc(OCC(=O)Nc2ccc(C)cc2[N+](=O)[O-])cc1 | 66* | i | -2
Cn1ccc2cc3c(cc21)CCN3C(=O)Nc1cccnc1 | 69* | i | x
Cc1ccc2oc(-c3cccc(NC(=O)COc4ccc5ccccc5c4)c3)nc2c1 | 82* | i | u
O=C1c2c(O)cc(O)cc2O[C@@H](c2ccc(O)cc2)[C@@H]1O | 13 | x | x
Cc1c(NC(=O)COc2ccc(C(C)(C)C)cc2)cccc1C(=O)O | 24 | i | 2
CC(C)(C)c1ccc(OCC(=O)Nc2ncn[nH]2)c(Br)c1 | 47 | i | 2
O=C(/C=C/c1ccc(O)cc1)OC[C@H]1O[C@@H](Oc2cc(O)c3c(c2)OC(c2ccc(O)cc2)CC3=O)[C@H](O)[C@@H](OC(=O)/C=C/c2ccc(O)cc2)[C@@H]1O (stereo partly drawn) | x | i | -1
C[C@H](CO)N1C[C@H](C)[C@@H](CN(C)Cc2ccc(C(=O)O)cc2)Oc2ccc(NC(=O)CCCN(C)C)cc2C1=O | -1 | i | x
Cc1ccc([N+](=O)[O-])cc1NC(=O)CN(c1cc(C(F)(F)F)ccc1Cl)S(C)(=O)=O | 13 | i | 0
C[C@@H]1CN([C@@H](C)CO)C(=O)c2cccc(N(C)C)c2O[C@H]1CN(C)S(=O)(=O)c1ccc(Cl)cc1 | -7 | i | x
